Consider three molecules from PubChem BioAssay (EPA / NIEHS).

Common to all, as to settings: mRNA level, 48 h; actives raise or lower the signal
Read-out in assay [1]: Early growth response protein 1 (EGR1) transcription factor, EGR1 (gene 1958)
Briefly: LTEA_HepaRG_EGR1: Life Technologies and Expression Analysis (LTEA) Assay for Early growth response protein 1 (EGR1) transcription factor using HepaRG (AID 2283490). A digest of the protocol:
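Differentiated HepaRG cells in serum-free induction medium exposed 48 hours, duplicate, to 8 half-log concentrations up to 100 uM in 0.5% DMSO. EGR1 mRNA measured by TaqMan qRT-PCR, normalized to ACTB, GAPDH, POLR2A; bidirectional fit versus DMSO.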

Read-out in assay [2]: Ezrin (EZR), EZR (gene 7430)
Kind of assay: LTEA_HepaRG_EZR: Life Technologies and Expression Analysis (LTEA) Assay for Ezrin (EZR) using HepaRG (AID 2283491). In a few lines:
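Differentiated human HepaRG cells, 48 h after plating, were exposed in serum-free induction medium for 48 hours to eight half-log concentrations up to 100 uM in 0.5% DMSO. EZR mRNA was measured by TaqMan qRT-PCR, normalized to ACTB, GAPDH and POLR2A, and fitted bidirectionally against DMSO.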

Read-out in assay [3]: Cytochrome P450 3A7 (Homo sapiens) (UniProt P24462)
Briefly: LTEA_HepaRG_CYP3A7: Life Technologies and Expression Analysis (LTEA) Assay for CYP3A7 using HepaRG (AID 2283492). In a few lines: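 CYP3A7 transcript measured by qRT-PCR (ACTB, GAPDH, POLR2A normalization) after 48 h chemical exposure of HepaRG cells in duplicate. Eight half-log concentrations, maximum 100 uM, 0.5% DMSO vehicle; bidirectional curve fitting against DMSO baseline.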

Read-out in assay [4]: CYP3A5 (gene 1577)
Briefly: LTEA_HepaRG_CYP3A5: Life Technologies and Expression Analysis (LTEA) Assay for CYP3A5 using HepaRG (AID 2283493). A digest of the protocol:
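HepaRG cells, plated 48 h then in serum-free induction medium, dosed in duplicate for 48 h with eight half-log concentrations up to 100 uM in 0.5% DMSO. Gene mRNA by Fluidigm TaqMan qRT-PCR, normalized to ACTB, GAPDH, POLR2A.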

Read-out in assay [5]: Fatty Acid-Binding Protein 1 (FABP1), FABP1 (gene 2168)
Briefly: LTEA_HepaRG_FABP1: Life Technologies and Expression Analysis (LTEA) Assay for Fatty Acid-Binding Protein 1 (FABP1) using HepaRG (AID 2283494). A digest of the protocol:
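Differentiated human HepaRG cells exposed 48 h in serum-free induction medium to eight half-log concentrations up to 100 uM (0.5% DMSO), duplicate. FABP1 mRNA by qRT-PCR, normalised to ACTB, GAPDH, POLR2A; bidirectional fitting against DMSO.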

Read-out in assay [6]: Cytochrome P450 4A22 (Homo sapiens) (UniProt Q5TCH4)
Briefly: LTEA_HepaRG_CYP4A22: Life Technologies and Expression Analysis (LTEA) Assay for Cytochrome P450 4A22 (CYP4A22) using HepaRG (AID 2283495). A digest of the protocol:
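Gene expression measured by qRT-PCR against three housekeeping genes (ACTB, GAPDH, POLR2A), with gain or loss fitted relative to 0.5% DMSO vehicle. HepaRG cultures received 48 h chemical treatment, top concentration 100 uM, half-log steps, duplicate wells.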

Read-out in assay [7]: Glutathione S-Transferase (GSTA2), GSTA2 (gene 2939)
Briefly: LTEA_HepaRG_GSTA2: Life Technologies and Expression Analysis (LTEA) Assay for Glutathione S-Transferase (GSTA2) using HepaRG (AID 2283497). A digest of the protocol:
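Differentiated human HepaRG cells were exposed in duplicate for 48 h in serum-free induction medium, 8 points from 100 uM top in half-log steps, 0.5% DMSO. GSTA2 mRNA was measured by TaqMan qRT-PCR, normalized to ACTB, GAPDH and POLR2A; bidirectional fit versus DMSO.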

Read-out in assay [8]: Glutamate-cysteine ligase catalytic (GCLC), GCLC (gene 2729)
Briefly: LTEA_HepaRG_GCLC: Life Technologies and Expression Analysis (LTEA) Assay for Glutamate-cysteine ligase catalytic (GCLC) using HepaRG (AID 2283498). In a few lines: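 Differentiated HepaRG cells exposed 48 h in serum-free induction medium, eight-point half-log series topping at 100 uM in 0.5% DMSO, duplicates. GCLC mRNA by qRT-PCR normalized to ACTB, GAPDH and POLR2A, fitted bidirectionally versus DMSO.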

Read-out in assay [9]: growth arrest and DNA damage 45 (GADD45G), GADD45G (gene 10912)
Kind of assay: LTEA_HepaRG_GADD45G: Life Technologies and Expression Analysis (LTEA) Assay for growth arrest and DNA damage 45 (GADD45G) using HepaRG (AID 2283499). A digest of the protocol: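 GADD45G transcript level by qRT-PCR (housekeeping-normalized: ACTB, GAPDH, POLR2A) after 48 h chemical treatment of a single HepaRG lot in serum-free induction medium; eight-point half-log series up to 100 uM in 0.5% DMSO, duplicates, up- or down-regulation scored.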

Read-out in assay [10]: Glutamate-cysteine ligase regulatory (GCLM), GCLM (gene 2730)
Kind of assay: LTEA_HepaRG_GCLM: Life Technologies and Expression Analysis (LTEA) Assay for Glutamate-cysteine ligase regulatory (GCLM) using HepaRG (AID 2283500). In a few lines: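 Differentiated HepaRG cells exposed 48 h in serum-free induction medium to eight half-log concentrations up to 100 uM (0.5% DMSO). GCLM mRNA by TaqMan qRT-PCR, normalized to ACTB, GAPDH and POLR2A; bidirectional fit versus DMSO.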

Read-out in assay [11]: Heat shock 70 kDa protein 1 (HSPA1A), gene 3303
Briefly: LTEA_HepaRG_HSPA1A: Life Technologies and Expression Analysis (LTEA) Assay for Heat shock 70 kDa protein 1 (HSPA1A) using HepaRG (AID 2283502). In a few lines:
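Human HepaRG cells in serum-free induction medium were exposed in duplicate for 48 h to 8 half-log concentrations, highest 100 uM, in 0.5% DMSO. HSPA1A mRNA read by TaqMan qRT-PCR, normalized to ACTB, GAPDH, POLR2A, fitted bidirectionally against DMSO.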

Read-out in assay [12]: Hypoxia-inducible factor 1-alpha (Homo sapiens) (UniProt Q16665)
Briefly: LTEA_HepaRG_HIF1A: Life Technologies and Expression Analysis (LTEA) Assay for Hypoxia-inducible factor 1 (HIF1A) Trancription factor using HepaRG (AID 2283503). In a few lines: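 Differentiated HepaRG cells in serum-free induction medium exposed 48 h, in duplicate, to 8-point half-log series from 100 uM in 0.5% DMSO. HIF1A mRNA measured by TaqMan qRT-PCR, normalized to ACTB/GAPDH/POLR2A, fitted bidirectionally versus DMSO.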

Read-out in assay [13]: 3-Hydroxy-3-Methylglutaryl-CoA Synthase 2 (HMGCS2), HMGCS2 (gene 3158)
Briefly: LTEA_HepaRG_HMGCS2: Life Technologies and Expression Analysis (LTEA) Assay for 3-Hydroxy-3-Methylglutaryl-CoA Synthase 2 (HMGCS2) using HepaRG (AID 2283504). A digest of the protocol:
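Readout is HMGCS2 transcript by qRT-PCR, housekeeping-normalised (ACTB/GAPDH/POLR2A) and fitted bidirectionally against 0.5% DMSO. Differentiated HepaRG cells received chemicals 48 h, duplicate wells, eight half-log concentrations topping at 100 uM.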

Read-out in assay [14]: Insulin Like Growth Factor 1 (IGF1), IGF1 (gene 3479)
Kind of assay: LTEA_HepaRG_IGF1: Life Technologies and Expression Analysis (LTEA) Assay for Insulin Like Growth Factor 1 (IGF1) using HepaRG (AID 2283506). A digest of the protocol:
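Differentiated HepaRG cells in serum-free induction medium, exposed 48 h in duplicate to 8 half-log concentrations up to 100 uM in 0.5% DMSO. IGF1 mRNA by Fluidigm qRT-PCR, normalised to ACTB, GAPDH and POLR2A.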

Read-out in assay [15]: Intercellular Adhesion Molecule 1 (ICAM1), ICAM1 (gene 3383)
Briefly: LTEA_HepaRG_ICAM1: Life Technologies and Expression Analysis (LTEA) Assay for Intercellular Adhesion Molecule 1 (ICAM1) using HepaRG (AID 2283507). In a few lines:
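ICAM1 transcript levels measured by qRT-PCR, normalized to three housekeeping genes (ACTB, GAPDH, POLR2A), after 48 h chemical exposure of HepaRG cells. Duplicate eight-point half-log series from 100 uM in 0.5% DMSO; gain or loss fitted against vehicle.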

Read-out in assay [16]: Insulin-like growth factor-binding protein 1 (IGFBP1), IGFBP1 (gene 3484)
Kind of assay: LTEA_HepaRG_IGFBP1: Life Technologies and Expression Analysis (LTEA) Assay for Insulin-like growth factor-binding protein 1 (IGFBP1) using HepaRG (AID 2283508). A digest of the protocol:
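Read-out is qRT-PCR transcript level normalized to three housekeeping genes, fitted in both directions against 0.5% DMSO. Differentiated HepaRG cells received eight half-log concentrations (top 100 uM) in duplicate for 48 h in serum-free induction medium.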

Read-out in assay [17]: Interleukin 6 (IL6), IL6 (gene 3569)
Kind of assay: LTEA_HepaRG_IL6: Life Technologies and Expression Analysis (LTEA) Assay for Interleukin 6 (IL6) using HepaRG (AID 2283509). In a few lines: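 HepaRG cells exposed in duplicate for 48 h to eight half-log concentrations, top 100 uM, in 0.5% DMSO serum-free induction medium. mRNA measured by qRT-PCR, normalized to ACTB, GAPDH and POLR2A. Bidirectional fit versus DMSO.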

Read-out in assay [18]: HGF (gene 3082)
Kind of assay: LTEA_HepaRG_HGF: Life Technologies and Expression Analysis (LTEA) Assay for Hepatocyte Growth Facto (HGF) using HepaRG (AID 2283505). A digest of the protocol:
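HGF transcript was quantified by TaqMan qRT-PCR against three housekeeping genes after 48 h treatment of HepaRG cells. Exposure ran in duplicate over eight half-log steps topping at 100 uM in 0.5% DMSO vehicle.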

Calls of active or inactive are those of the source. How the source made its calls: active means hit-call score of the fitted dose curve at least 0.9, where 1 is the maximum; inactive means score below 0.9.

Hypoxia-inducible factor 1-alpha (Homo sapiens), sequence (Q16665 whole entry, looked up): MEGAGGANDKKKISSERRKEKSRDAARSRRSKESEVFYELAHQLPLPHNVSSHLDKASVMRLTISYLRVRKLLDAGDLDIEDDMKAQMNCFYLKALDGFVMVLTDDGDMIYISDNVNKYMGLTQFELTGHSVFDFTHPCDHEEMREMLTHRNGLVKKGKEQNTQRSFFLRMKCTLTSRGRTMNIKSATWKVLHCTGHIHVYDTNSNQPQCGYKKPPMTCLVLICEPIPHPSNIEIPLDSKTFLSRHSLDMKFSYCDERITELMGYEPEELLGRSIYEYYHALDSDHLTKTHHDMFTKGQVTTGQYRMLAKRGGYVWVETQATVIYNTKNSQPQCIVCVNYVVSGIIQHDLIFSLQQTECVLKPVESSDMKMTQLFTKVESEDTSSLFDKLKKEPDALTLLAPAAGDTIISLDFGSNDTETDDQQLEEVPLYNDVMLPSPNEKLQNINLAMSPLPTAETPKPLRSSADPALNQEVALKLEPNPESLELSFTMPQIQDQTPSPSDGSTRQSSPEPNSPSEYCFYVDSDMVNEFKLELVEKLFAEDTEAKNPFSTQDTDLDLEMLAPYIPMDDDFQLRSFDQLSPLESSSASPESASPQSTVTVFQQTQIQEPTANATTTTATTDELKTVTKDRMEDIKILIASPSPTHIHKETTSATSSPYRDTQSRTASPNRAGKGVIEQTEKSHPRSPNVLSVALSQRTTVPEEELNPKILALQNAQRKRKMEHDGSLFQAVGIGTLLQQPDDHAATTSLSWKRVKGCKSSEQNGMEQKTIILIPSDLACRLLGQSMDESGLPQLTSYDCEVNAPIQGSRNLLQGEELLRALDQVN
Cytochrome P450 3A7 (Homo sapiens), sequence (P24462 whole entry, looked up): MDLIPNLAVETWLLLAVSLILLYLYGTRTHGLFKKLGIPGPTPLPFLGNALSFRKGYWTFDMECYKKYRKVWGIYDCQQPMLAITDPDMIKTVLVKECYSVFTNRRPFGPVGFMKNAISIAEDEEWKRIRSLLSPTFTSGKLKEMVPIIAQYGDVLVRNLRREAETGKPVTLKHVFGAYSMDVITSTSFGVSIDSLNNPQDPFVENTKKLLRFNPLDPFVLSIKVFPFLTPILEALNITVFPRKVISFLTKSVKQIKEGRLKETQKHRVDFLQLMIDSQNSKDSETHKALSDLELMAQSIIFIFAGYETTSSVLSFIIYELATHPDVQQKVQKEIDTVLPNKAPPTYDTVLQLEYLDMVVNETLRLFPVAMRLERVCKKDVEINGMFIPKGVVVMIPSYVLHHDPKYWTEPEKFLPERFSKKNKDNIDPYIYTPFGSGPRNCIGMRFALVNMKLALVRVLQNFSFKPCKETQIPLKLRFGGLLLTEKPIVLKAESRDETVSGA

For `CC1=CC(=O)/C(=C(/C)O)C(=O)O1`, the molecule was classed as inactive in [1], in assay [2], in assay [3], in [4], in assay [5] and in assay [6]. The call in assay [7], in assay [8], in [9], in [10], in [11] and in assay [12] was inactive. For the same molecule, the result in assay [13], in assay [14], in assay [15], in assay [16] and in assay [17] was inactive.

Regarding `COc1cccc([C@H](O)C2CCN(CCc3ccc(F)cc3)CC2)c1OC`, the molecule was classed as inactive in assay [1], in assay [2], in [3], in assay [4], in assay [5] and in [6]. For the same molecule, the molecule was classed as inactive in assay [7], in assay [8], in assay [10], in assay [11], in [12] and in assay [13]. Further, the result in assay [18], in [14], in [15] and in assay [17] was inactive. In addition, the AC50 in [9] was 69.1 µM (active); in assay [16], 33.6 µM (active).

For `CCCCCCCCCCCCO`, the molecule was called inactive in assay [1], in assay [2], in [3], in assay [4], in [5] and in [6]. The result in assay [7], in [8], in assay [9], in assay [10], in assay [11] and in assay [12] was inactive. Also, the call in assay [13], in [14], in assay [15], in [16] and in [17] was inactive.

As a reminder, the AC50 is the midpoint of the concentration-response curve, whichever way the signal moves.
